In PubChem BioAssay AID1159580 (chemical genetic matrix, 2015):
The whole screen tested about 5,500 compounds, of which about 2,000 (36%) were called active. Not shown: some 18% with an inconclusive outcome. No stated cut-off is given here; in the data, active means normalized growth mostly below about 0.91 (no sharp cut-off); inconclusive means no clear call, values can overlap the other calls; inactive means mostly above about 0.92. Some of the results follow.

Experiment: chemical genetic growth profiling, strain panel (AID 1159580);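 further: tested at 20 µM; growth read once vehicle control cultures reached saturation at 30 °C; 1 = growth at the plate median or of vehicle wells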
Conditions: S. cerevisiae deletion strains, growth OD
[1] = locus YAR019C, strain CDC15, stronger effect = lower value
[2] = locus YBL105C, strain PKC1, stronger effect = lower value
[3] = locus YBR135W, strain CKS1, stronger effect = lower value
[4] = locus YBR136W, strain MEC1, stronger effect = lower value
[5] = locus YBR160W, strain CDC28, stronger effect = lower value
[6] = locus YDL017W, strain CDC7, stronger effect = lower value
[7] = locus YDL028C, strain MPS1, stronger effect = lower value
[8] = locus YDL101C, strain DUN1, stronger effect = lower value
[9] = locus YDL108W, strain KIN28, stronger effect = lower value
[10] = locus YDL132W, strain cdc53, stronger effect = lower value
[11] = locus YDL214C, strain PRR2, stronger effect = lower value
[12] = locus YDR052C, strain DBF4, stronger effect = lower value
[13] = locus YDR054C, strain cdc34, stronger effect = lower value
[14] = locus YDR226W, strain ADK1, stronger effect = lower value
[15] = locus YDR477W, strain SNF1, stronger effect = lower value
[16] = locus YER123W, strain YCK3, stronger effect = lower value
[17] = locus YER133W, strain GLC7, stronger effect = lower value
[18] = locus YFL009W, strain cdc4, stronger effect = lower value
[19] = locus YFL029C, strain CAK1, stronger effect = lower value
[20] = locus YFR003C, strain YPI1, stronger effect = lower value
[21] = locus YFR019W, strain FAB1, stronger effect = lower value
[22] = locus YFR028C, strain CDC14, stronger effect = lower value
[23] = locus YGR040W, strain KSS1, stronger effect = lower value
[24] = locus YGR052W, strain FMP48, stronger effect = lower value
[25] = locus YGR092W, strain DBF2, stronger effect = lower value
[26] = locus YHR030C, strain SLT2, stronger effect = lower value
[27] = locus YHR079C, strain IRE1, stronger effect = lower value
[28] = locus YHR082C, strain KSP1, stronger effect = lower value
[29] = locus YHR205W, strain SCH9, stronger effect = lower value
[30] = locus YIL147C, strain SLN1, stronger effect = lower value
[31] = locus YJL095W, strain BCK1, stronger effect = lower value
[32] = locus YJL128C, strain PBS2, stronger effect = lower value
[33] = locus YJL157C, strain FAR1, stronger effect = lower value
[34] = locus YJR016C, strain ILV3, stronger effect = lower value
[35] = locus YJR066W, strain TOR1 (second series), stronger effect = lower value
[36] = locus YJR066W, strain TOR1, stronger effect = lower value
[37] = locus YKL048C, strain ELM1, stronger effect = lower value
[38] = locus YKL067W, strain YNK1, stronger effect = lower value
[39] = locus YKL101W, strain HSL1, stronger effect = lower value
[40] = locus YKL193C, strain SDS22, stronger effect = lower value
[41] = locus YKL203C, strain TOR2, stronger effect = lower value
[42] = locus YLR113W, strain HOG1, stronger effect = lower value
[43] = locus YLR133W, strain CKI1, stronger effect = lower value
[44] = locus YLR403W, strain SFP1, stronger effect = lower value
[45] = locus YML070W, strain DAK1, stronger effect = lower value
[46] = locus YMR001C, strain CDC5, stronger effect = lower value
[47] = locus YMR205C, strain PFK2 (second series), stronger effect = lower value
[48] = locus YMR277W, strain FCP1, stronger effect = lower value
[49] = locus YNL006W, strain LST8, stronger effect = lower value
[50] = locus YNL020C, strain ARK1, stronger effect = lower value
[51] = locus YNL161W, strain CBK1, stronger effect = lower value
[52] = locus YNL183C, strain NPR1, stronger effect = lower value
[53] = locus YNL207W, strain RIO2, stronger effect = lower value
[54] = locus YNL222W, strain SSU72, stronger effect = lower value
[55] = locus YNL307C, strain MCK1 (second series), stronger effect = lower value
[56] = locus YOL078W, strain AVO1, stronger effect = lower value
[57] = locus YOL136C, strain PFK27, stronger effect = lower value
[58] = locus YOR061W, strain CKA2, stronger effect = lower value
[59] = locus YOR119C, strain RIO1, stronger effect = lower value
[60] = locus YOR231W, strain MKK1, stronger effect = lower value
[61] = locus YOR329C, strain SCD5, stronger effect = lower value
[62] = locus YPL031C, strain PHO85, stronger effect = lower value
[63] = locus YPL153C, strain RAD53, stronger effect = lower value
[64] = locus YPL204W, strain HRR25, stronger effect = lower value
[65] = locus YPL209C, strain IPL1, stronger effect = lower value
[66] = locus YPL256C, strain CLN2, stronger effect = lower value
[67] = locus YPR025C, strain CCL1, stronger effect = lower value
[68] = locus YPR106W, strain ISR1, stronger effect = lower value
[69] = locus YPR111W, strain DBF20, stronger effect = lower value
[70] = strain NNK1, stronger effect = lower value
[71] = strain TSCII, stronger effect = lower value

Measured: normalized growth

O=C1C(NCc2ccccc2)=C(NCc2ccccc2)C(=O)c2ccccc21
inactive: [1] 0.929 | [2] 0.915 | [3] 0.918 | [4] 0.913 | [5] 0.92 | [6] 0.922 | [7] 0.904 | [8] 0.916 | [9] 0.897 | [10] 0.907 | [11] 0.869 | [12] 0.931 | [13] 0.921 | [15] 0.839 | [16] 0.845 | [17] 0.839 | [18] 0.902 | [19] 0.913 | [20] 0.912 | [21] 0.942 | [23] 0.825 | [24] 0.893 | [25] 0.744 | [26] 0.885 | [27] 0.979 | [28] 0.883 | [29] 0.931 | [30] 0.895 | [31] 0.886 | [32] 0.885 | [33] 0.833 | [35] 0.775 | [36] 0.879 | [37] 0.829 | [38] 0.862 | [39] 0.875 | [40] 0.906 | [41] 0.84 | [42] 0.895 | [43] 0.856 | [44] 0.802 | [45] 0.871 | [46] 0.896 | [47] 0.878 | [48] 0.903 | [49] 0.923 | [50] 0.845 | [51] 0.922 | [52] 0.904 | [54] 0.925 | [55] 0.842 | [56] 0.911 | [57] 0.884 | [58] 0.817 | [59] 0.784 | [60] 0.954 | [61] 0.935 | [62] 0.837 | [63] 0.826 | [64] 0.827 | [65] 0.934 | [66] 0.986 | [67] 0.93 | [68] 0.899 | [69] 0.91 | [70] 0.902 | [71] 0.907
active: [14] 0.893 | [22] 0.881 | [34] 0.898 | [53] 0.874

O=C1c2ccccc2C(=O)c2sccc21
active: [1] 0.556 | [2] 0.778 | [3] 0.716 | [4] 0.718 | [5] 0.75 | [6] 0.72 | [7] 0.749 | [8] 0.466 | [9] 0.752 | [10] 0.674 | [11] 0.233 | [12] 0.646 | [13] 0.556 | [14] 0.751 | [15] 0.209 | [16] 0.183 | [17] 0.225 | [18] 0.59 | [19] 0.4 | [20] 0.694 | [21] 0.171 | [22] 0.649 | [23] 0.182 | [24] 0.156 | [25] 0.152 | [26] 0.157 | [27] 0.211 | [28] 0.204 | [29] 0.124 | [30] 0.669 | [31] 0.154 | [32] 0.595 | [33] 0.227 | [34] 0.483 | [35] 0.147 | [36] 0.15 | [37] 0.33 | [38] 0.272 | [39] 0.209 | [40] 0.498 | [41] 0.158 | [42] 0.303 | [43] 0.196 | [44] 0.154 | [45] 0.214 | [46] 0.614 | [47] 0.236 | [48] 0.46 | [49] 0.593 | [50] 0.183 | [51] 0.636 | [52] 0.161 | [53] 0.473 | [54] 0.634 | [55] 0.16 | [56] 0.511 | [57] 0.192 | [58] 0.244 | [59] 0.221 | [60] 0.206 | [61] 0.579 | [62] 0.184 | [63] 0.207 | [64] 0.198 | [65] 0.684 | [66] 0.223 | [67] 0.705 | [68] 0.601 | [69] 0.691 | [70] 0.305 | [71] 0.527
